# Reference: PubChem BioAssay AID1851 (National Center for Advancing Translational Sciences (NCATS), 2009)
# In all, about 16,000 compounds went through this assay and about 5,100 (32%) were called active. Inconclusive results (about 25%) are left out. Some of the results follow. Values without a mark were called inactive. Calls come from the whole dose curve; as a rule, active = well fitted curve in the direction sought with a large enough effect; inconclusive = small, poorly fitted or top-dose-only effect, or effect the other way; inactive = no such curve, though single readings can be large or run the other way.
# Molecular target: Cytochrome P450 3A4 (Homo sapiens) (UniProt P08684)
# Test: Cytochrome panel assay with activity outcomes
# Details: recombinant CYP, pro-luciferin dealkylation, luminescence, p450-cyp3a4; series mostly up to 57.1 µM; activity, negative = inhibition: at the top concentration
# % is set by controls: 0 for no effect and ±100 for the full control effect.
# Chain of Cytochrome P450 3A4 (Homo sapiens) (P08684 whole entry, looked up): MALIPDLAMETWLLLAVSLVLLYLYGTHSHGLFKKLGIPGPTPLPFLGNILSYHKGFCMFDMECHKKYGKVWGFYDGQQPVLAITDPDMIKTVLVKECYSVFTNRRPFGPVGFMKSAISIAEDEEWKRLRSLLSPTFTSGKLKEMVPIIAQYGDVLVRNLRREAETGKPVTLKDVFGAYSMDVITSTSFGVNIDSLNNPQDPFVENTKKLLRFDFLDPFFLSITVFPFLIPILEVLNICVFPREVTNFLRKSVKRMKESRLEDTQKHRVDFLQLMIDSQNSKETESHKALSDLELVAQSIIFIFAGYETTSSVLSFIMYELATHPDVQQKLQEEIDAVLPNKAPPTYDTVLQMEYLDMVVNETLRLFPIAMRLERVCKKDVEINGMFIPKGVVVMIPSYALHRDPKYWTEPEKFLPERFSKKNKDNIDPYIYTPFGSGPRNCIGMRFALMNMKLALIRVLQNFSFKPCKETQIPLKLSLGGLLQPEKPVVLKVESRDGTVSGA
Structure (SMILES),"activity, negative = inhibition",AC50
COc1ccc(S(=O)(=O)N2CC3C4C=CC(C4)C3C2)cc1 (configuration not stated),,14.1 µM (active)
CN(C)CCNc1nc2c(c(=O)n(C)c(=O)n2C)n1C,-5.65% [at 11.4 µM],
CC(C)(Oc1ccc(-c2cccc3ccccc23)cc1)C(=O)O,-6.61% [at 11.4 µM],
CCCNc1nc(NCC)nc(OC)n1,5.69%,
COc1ccc(-c2nc3cnc(N4CCN(C)CC4)nc3n(C)c2=O)cc1,18.8%,
N=C(N)SCCc1ccc(OCc2ccc([N+](=O)[O-])cc2)cc1,-23.5%,
COc1ccccc1OC[C@H](O)COC(N)=O,-11% [at 25.6 µM],
O=S(=O)(O)c1cc(O)c2c(O)c(N=Nc3cccc4ccccc34)c(S(=O)(=O)O)cc2c1,-11.8% [at 11.4 µM],
O=C(c1ccco1)N1CCC[C@@]2(CCN(C(c3ccccc3)c3ccccc3)C2)C1,,12.6 µM (active)
COc1ccc(C(NC(=O)c2ccc(-c3ccccc3)cc2)c2ccccc2)cc1 (configuration not stated),,0.0355 µM (active)
COC(=O)c1sccc1NC(=O)CSc1ccccc1NS(=O)(=O)c1ccc(Cl)cc1,,3.55 µM (active)
Cc1cccc(NC(=S)NNC(=O)CCn2cc(C)cn2)c1,17%,
Fc1ccc(SCCc2ccncc2)cc1,,3.55 µM (active)
COc1ccc(OC)c(S(=O)(=O)N2CCC(C(=O)Nc3ccc(C)c(C)c3)CC2)c1,,5.01 µM (active)
Nc1nccc(Nc2ccc(S(N)(=O)=O)cc2)n1,-5.22% [at 11.4 µM],
CCC(=O)NC(NC(=O)CC)C(Cl)Cl,-2.18%,
O=C(CSc1nc2ccccc2o1)Nc1nc2ccccc2s1,-7.57% [at 2.29 µM],
c1cncc(-c2cc(-n3ccnc3)ncn2)c1,,1.58 µM (active)
Cc1ccc(/C=C/c2nnc(-c3cccs3)o2)cc1,6.75% [at 2.29 µM],

Structure (SMILES),"activity, negative = inhibition",AC50
Cc1ccccc1-n1nc2c(c1NC(=O)c1ccc(S(=O)(=O)N(C)C)cc1)CSC2,,14.1 µM (active)
Cc1ccc(S(=O)(=O)Nc2nc(C)c(NC(=O)Nc3ccc(Cl)cc3Cl)s2)cc1,,15.8 µM (active)
COc1cc2nc(N3CCN(C(=O)OCc4ccccc4)[C@H](C(=O)NC(C)(C)C)C3)nc(N)c2cc1OC,,3.98 µM (active)
C[C@@H](C(=O)Nc1ccc2ccccc2c1)[C@@H]1C[C@@]1(C)[C@@H](NC(=O)c1ccncc1Cl)c1ccccc1,,10 µM (active)
CCC/C=C(\CCC)C(NS(=O)(=O)c1ccc(-c2ccccc2)cc1)c1ccc(C(=O)OC)cc1 (configuration not stated),6.7%,
Cn1c(=O)c2cc(S(=O)(=O)NCCC(=O)NCc3ccccc3Cl)ccc2n(C)c1=O,,14.1 µM (active)
O=C(O)[C@@H]1[C@@H](C(=O)NCc2cccnc2)[C@@H]2C=C[C@@H]1O2,-21.1% [at 11.4 µM],
CCOC(=O)c1cnn(-c2cc(Oc3ccccc3)ncn2)c1N,19%,
O=C(O)C1C2C=CC(C2)C1C(=O)N1CCN(C/C=C/c2ccccc2)CC1 (configuration not stated),-12.1%,
CC(=O)Nc1ccc(-c2nnc(SCC(=O)c3ccc4c(c3)Cc3ccccc3-4)n2C)cc1,,12.6 µM (active)
Cc1ccc(S(=O)(=O)NC(CC(C)C)C(=O)Oc2ccc3c4c(c(=O)oc3c2)CCC4)cc1 (configuration not stated),,14.1 µM (active)
CNc1nc(-c2ccccc2Cl)nc2ccccc12,,25.1 µM (active)
CN(C)c1ccc(-c2nccc(NCc3cccs3)n2)cc1,,12.6 µM (active)
Cc1ccc2c(c1)nnn2C1CCN(S(=O)(=O)c2ccc(C(=O)N3C(C)CCCC3C)cc2)CC1 (configuration not stated),,1.41 µM (active)
Cc1n[nH]c2ccccc2c1=O,-6.8% [at 11.4 µM],
O=C1N=C(N2CCOCC2)S/C1=C/c1cccs1,-4.33% [at 2.29 µM],
COc1ccc(O[C@H]2C=C[C@@H](c3ccccc3)O[C@H]2COC(=O)CC/C(C)=N\O[C@@H](C)CN2CCCCc3nc(C)c(C)cc32)cc1,,3.98 µM (active)
COc1ccc(-c2c(C)oc3c(CN4CCN(CCO)CC4)c(O)ccc3c2=O)cc1OC,-0.572% [at 11.4 µM],
CN1CCN(c2ncc3ncc(=O)n(CCC#N)c3n2)CC1,1.63%,

Structure (SMILES),"activity, negative = inhibition",AC50
OC(COc1ccc(OCC(O)CN2CCCCCC2)cc1)CN1CCCCCC1 (configuration not stated),3.14%,
O=C1[C@H]2[C@H]3[C@H](O)[C@H](O)C/C(=N/OC[C@@H](O)COCc4ccco4)[C@H]3CC[C@@H]2C(=O)N1Cc1ccc2c(c1)OCO2,,3.16 µM (active)
Cn1nccc1C(=O)Nc1ccc(Cl)cc1,-16.2%,
CCCCCC1=C2CNC(C)(C(=O)OC)C=C2C(C)C1=O (configuration not stated),,12.6 µM (active)
CCOC(=O)c1[nH]c2cc(OC)c(OC)cc2c1NC(=O)c1ccc2c(c1)OCO2,,7.94 µM (active)
c1ccc(Nc2ncnc3ccc(-c4ccoc4)cc23)cc1,,15.8 µM (active)
CCOc1cc(C2CC(=O)c3c(ccc4ccccc34)N2)ccc1O (configuration not stated),,10 µM (active)
COc1ccccc1-c1cc(-n2ccnc2)ncn1,,0.316 µM (active)
COC(=O)[C@@]1(Cc2ccc(OC)cc2)[C@H]2c3cc(C(=O)N4CCCC4)n(CCc4c[nH]c5cc(F)ccc45)c3C[C@H]2CN1C(=O)c1ccccc1,,1.26 µM (active)
O=C(O)[C@H]1C[C@H](C(=O)O)N1,-4.9%,
COc1cccc(-c2cc(C(F)(F)F)n3ncc(S(=O)(=O)c4ccccc4)c3n2)c1,,3.98 µM (active)
COc1ccc(/C=C2\N=C(c3c(-c4ccccc4)noc3C)OC2=O)cc1OC,-39.1%,
CN1CCN(c2ncc3nc(-c4cccs4)c(=O)n(Cc4cccs4)c3n2)CC1,,10 µM (active)
Cc1cc(=O)oc(C)c1C(=O)Nc1ccc(Cl)cn1,-3.08% [at 2.29 µM],
O=c1c(-c2ccccc2)nc2cnc(Oc3cccc(Cl)c3)nc2n1C1CC1,6.74%,
Cc1ccc2[nH]c(-c3ccccc3)c(CN(C)C)c(=O)c2c1,9.06% [at 2.29 µM],
CC(C)CO/N=C1/C[C@@H](O)[C@@H](O)[C@@H]2[C@@H]3C(=O)N(C[C@@H]4CCCO4)C(=O)[C@H]3CC[C@H]12,-0.365% [at 11.4 µM],
COc1cc(CNCc2cccs2)ccc1OCC(=O)NC(C)(C)C,,4.47 µM (active)
Nc1cccc(OCc2nc(N)nc(N)c2-c2ccc(Cl)cc2)c1,,1.58 µM (active)
